This note sets out measurements from PubChem BioAssay AID463193 (University of Pittsburgh Molecular Library Screening Center, 2010).

Molecules are shown by their SMILES. In all, about 190,000 compounds went through this assay and about 1,900 (1%) were called active. This is one part of a sample in which actives are shown more often than they occur.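 How the source made its calls: active means percentage of spot-positive cells more than 3 SD above its plate mean, without a fluorescence outlier flag or 80% toxicity; inconclusive means no clear call, values can overlap the other calls; inactive means the rest.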

This assay is described as follows: autophagy modulators in MEF cells, primary screen, imaging, high-content, MEF GFP-LC3 (AID 463193).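 On % cells with GFP-LC3 spots: spot-positive cell cutoff set from DMSO-treated cells.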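 On toxicity: cell loss after 18 h compound exposure.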 As to conditions: MEF GFP-LC3 puncta imaging, at 10 µM; % cells with GFP-LC3 spots: stronger effect = higher value; toxicity: measured here: cell loss, nuclei count.
For `Cc1ccccc1CN1C[C@@H]2C[C@@H](c3cn(C)nc3-c3ccccc3)N3CCC[C@@]23C1=O`, the % cells with GFP-LC3 spots is 0.136% (inactive) and the toxicity was -5.59%.
Regarding `COC(=O)c1ccc(NC(=O)c2cc(Cl)ccc2OC)cc1`, the % cells with GFP-LC3 spots is 0.193% (inactive) and the toxicity is -8.44%.
Regarding `CCCCN1C(=O)/C(=C2/C=CC=CN2C)SC1=S`, the % cells with GFP-LC3 spots is 2.78% (inactive) and the toxicity came to -16.3%.
Turning to `CCCCNC(=O)CCn1c(=O)c2ccccc2n(Cc2cc(C)ccc2C)c1=O`, the % cells with GFP-LC3 spots is 8.22% (inactive) and the toxicity was -3.52%.
Take `CC(C)[C@H](NC(=O)c1ccc(F)cc1)C(=O)OCC(=O)NC(=O)c1cccn1C`: the % cells with GFP-LC3 spots is 10.6% (inactive) and the toxicity was -0.516%.
In the same order, the values of `CCOC(=O)C1CCN(C(c2cc3cc(C)cc(C)c3[nH]c2=O)c2nnnn2C2CCCCC2)CC1` (centres undefined) are 19.2% (active) and 24.2%.
As to `COCCCNCCOCCOc1ccc(Cl)cc1Br`, the % cells with GFP-LC3 spots was 5.65% (inactive) and the toxicity was 4.08%.
For the molecule `CCOC(=O)c1c(NC(=O)C(C)Sc2c[nH]c3ccccc23)sc2c1CCC2` (centres undefined), the % cells with GFP-LC3 spots is 5.48% (inactive) and the toxicity was found to be 2.6%.
Consider `OCC1(CCc2ccccc2)CCN(Cc2ccc3nsnc3c2)CC1`, for which the % cells with GFP-LC3 spots is 0.559% (inactive) and the toxicity was 0.377%.
As to `C=C1c2cc(CC)ccc2NC(=O)N1c1ccc(C)cc1`, the % cells with GFP-LC3 spots was 1.08% (inactive) and the toxicity worked out at -2.35%.
In the same order, the values of `CN(C)c1ccc(NC(=O)CSc2n[nH]c(-c3ccco3)n2)cc1` are 5.18% (inactive) and -4.21%.
The corresponding values for `COc1cccc(Cn2cnc3c([N+](=O)[O-])c(C)c(C)cc32)c1` are 6.93% (active) and -2.05%.
In the same order, the values of `CC(Nc1nc(N2CCN(CCO)CC2)nc2ccccc12)c1ccccc1` (centres undefined) are 30.9% (inactive) and 23.9%.
With `COc1cccc(CNC(=O)CCC2CCCN(C(=O)c3cc(C)[nH]n3)C2)c1` (centres undefined), the % cells with GFP-LC3 spots is 0.272% (inactive) and the toxicity is -19.2%.
With `CC1(C)CC(=O)c2ccc(O)cc2O1`, the % cells with GFP-LC3 spots was 1.01% (inactive) and the toxicity amounted to 7.65%.
The corresponding values for `Cc1ccc(C(=O)/C=C/Nc2ccc(S(=O)(=O)Nc3onc(C)c3C)cc2)cc1` are 2.91% (inactive) and 14.6%.
For `O=C(O)CSCC(=O)Nc1cccc(C(F)(F)F)c1`, the % cells with GFP-LC3 spots was 6.64% (inactive) and the toxicity is 0%.
For `COc1ccc(C(=O)NC(=S)Nc2ccc(N3CCCC3)cc2)cc1OC`, the % cells with GFP-LC3 spots is 2.21% (inactive) and the toxicity worked out at 8.63%.
Consider `C=CCNc1nc(Nc2ccc(Cl)cc2)nc(OC)n1`, for which the % cells with GFP-LC3 spots is 0.706% (inactive) and the toxicity was 0.881%.
Take `O=C(CN1C(=O)C2C3CCC(C3)C2C1=O)Oc1ccc2ccccc2c1` (centres undefined): the % cells with GFP-LC3 spots was 18.4% (active) and the toxicity was -20.7%.
For `COc1ccc(CCNC(=O)CCn2c(=O)oc3ccccc32)cc1OC`, the % cells with GFP-LC3 spots was 4.11% (inactive) and the toxicity was -1.63%.
Consider `COc1ccc(C2CC(c3ccc(C)cc3)Nc3nc(N)nn32)cc1` (centres undefined), for which the % cells with GFP-LC3 spots is 17.9% (inactive) and the toxicity was -20.4%.
On to `O=C(c1cccc(C(=O)N2CCc3ccccc32)n1)N1CCc2ccccc21`, for which the % cells with GFP-LC3 spots is 7.33% (inactive) and the toxicity was 25.5%.
In the same order, the values of `Cc1ccc(NC(=O)c2oc3ccccc3c2C)c([N+](=O)[O-])c1` are 13.1% (active) and 22.2%.
Consider `N#Cc1ccsc1NC(=O)CN1CCN(S(=O)(=O)c2cc(Cl)ccc2Cl)CC1`, for which the % cells with GFP-LC3 spots is 7.41% (inactive) and the toxicity was found to be 41.3%.
With `CC(Oc1ccccc1F)C(=O)NN` (centres undefined), the % cells with GFP-LC3 spots is 38% (active) and the toxicity is 3.88%.
`Cc1ccc(SC(C)C(=O)NCc2ccc(F)cc2)cc1` (centres undefined): the % cells with GFP-LC3 spots was 0.143% (inactive) and the toxicity came out at -15%.
Consider `CCC(C)(C)NC(=O)/C=C/c1cc(OC)c(OC)c(S(=O)(=O)N2CCc3ccccc32)c1`, for which the % cells with GFP-LC3 spots was 11.3% (inactive) and the toxicity was 20%.
On to `CCOc1ccccc1C(=O)NCc1ccco1`, for which the % cells with GFP-LC3 spots is 3.98% (inactive) and the toxicity is -2.98%.
With `O=C(OCC(=O)N1CCN(C(=O)c2ccco2)CC1)c1ccccc1Cc1ccccc1`, the % cells with GFP-LC3 spots is 7.07% (inactive) and the toxicity was 4.3%.
As to `COc1ccc(NC(=S)NCC2CCN(c3ccc(OC)cc3)C2)cc1` (centres undefined), the % cells with GFP-LC3 spots is 6.08% (inactive) and the toxicity turned out to be 8.9%.
Turning to `C=CCn1c(CCNC(=O)c2ccccc2F)nnc1SCC(=O)Nc1ccc(OC)cc1`, the % cells with GFP-LC3 spots was 1.65% (inactive) and the toxicity was 10.4%.
For the molecule `O=C(Cn1cc2c(n1)CCCCC2)NCCN1CCOCC1`, the % cells with GFP-LC3 spots was 5.99% (inactive) and the toxicity stood at -2.07%.
For `Cc1c(Cl)cccc1NC(=O)CSc1ccc(-c2cccnc2)nn1`, the % cells with GFP-LC3 spots was 0.277% (inactive) and the toxicity was found to be -2.28%.
On to `CCc1cccc(NC(=O)CCC(=O)O)c1`, for which the % cells with GFP-LC3 spots was 4.04% (inactive) and the toxicity came to 8.61%.
On to `CCOC(=O)/C(C#N)=C/c1ccc(N2CCN(Cc3ccccc3)CC2)cc1`, for which the % cells with GFP-LC3 spots is 10.3% (inactive) and the toxicity was 10.6%.
On to `Cc1ccc(C2CC(c3cccc(C)c3)n3nc(N)nc3N2)cc1` (centres undefined), for which the % cells with GFP-LC3 spots is 4.2% (inactive) and the toxicity was found to be 10.4%.
With `CC(Sc1nc2ccccc2c(=O)n1Cc1ccco1)C(=O)c1ccccc1` (centres undefined), the % cells with GFP-LC3 spots is 11.8% (inactive) and the toxicity was -5.88%.
In the same order, the values of `Cc1ccc(/C=C/C(=O)Nc2ccc([N+](=O)[O-])c(NC(=O)/C=C/c3ccc(C)o3)c2)o1` are 55.6% (active) and 0.679%.
Regarding `CCCCc1ccc(NC(=S)N2CCCC(CO)C2)cc1` (centres undefined), the % cells with GFP-LC3 spots was 11.5% (inactive) and the toxicity was determined as 11.5%.
In the case of `CCn1c(=O)cc(OCC(=O)NCCCN2CCN(c3cccc(Cl)c3)CC2)c2ccccc21`, the % cells with GFP-LC3 spots is 14.4% (active) and the toxicity was 23.1%.
Consider `Cc1nn(CC(=O)Nc2ccc(N(C)C)cc2)c(C)c1[N+](=O)[O-]`, for which the % cells with GFP-LC3 spots was 8.73% (inactive) and the toxicity was -12.8%.
In the same order, the values of `O=C(Nc1ccccc1C(=O)N1CCOCC1)c1ccc(Cl)cc1` are 1.74% (inactive) and 11.5%.
As to `Cn1c(SCC(=O)N2CCCc3ccccc32)nc2ccccc2c1=O`, the % cells with GFP-LC3 spots is 11.1% (active) and the toxicity came out at 28.2%.
The corresponding values for `Cc1cc(C)cc(NC(=S)NCCCN2CCOCC2)c1` are 12.3% (inactive) and -2.96%.
In the case of `O=C(CN1C(=O)/C(=C/c2ccccc2F)Sc2ccccc21)NCc1cccnc1`, the % cells with GFP-LC3 spots was 0.409% (inactive) and the toxicity was -0.091%.
Take `O=C(c1ccc2ccccc2n1)N1CCN(c2ccccc2Cl)CC1`: the % cells with GFP-LC3 spots was 4.83% (inactive) and the toxicity was -5.94%.
